From PubChem BioAssay (EPA / NIEHS)
Results filed as inconclusive are left out. Active and inactive are the calls of the source. How the source made its calls, unless noted: active means hit-call score of the fitted dose curve at least 0.9, where 1 is the maximum; inactive means score below 0.9.

How the values were obtained:
[1] = ACEA_ER_80hr: ACEA Biosciences xCELLigence Real-Time Cell Analysis on Estrogen Receptor Agonism for Proliferation (AID 2282667; active means hit-call score of the fitted dose curve at least 0.9, where 1 is the maximum); details: T47D proliferation, impedance (xCELLigence), 80 h
Method in brief: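 T-47D cells monitored by electrical impedance (xCELLigence) with compound present throughout; 80 h timepoint, positive-direction fitting versus DMSO. Eight-point 1:4 dilutions from 100 uM final, duplicate plates.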

[2] = ATG_CRE_CIS: Attagene CIS-FACTORIAL HepG2 Assay for human cAMP Responsive Element (CRE) binding protein 3 (AID 2282926); details: HepG2 CRE cis-reporter, Attagene multiplexed mRNA; actives raise or lower the signal
Method in brief: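 Induced reporter mRNA from a CRE cis element, measured in HepG2 among many multiplexed units at 24 h. Detection used RT-PCR plus capillary electrophoresis of fluorescent fragments; DMSO served as negative control.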

[3] = target: CCAAT/enhancer-binding protein beta (Homo sapiens) (UniProt P17676); assay: ATG_C_EBP_CIS: Attagene CIS-FACTORIAL HepG2 Assay for human CCAAT/Enhancer Binding Protein (C/EBP) beta (AID 2282927); details: HepG2 Attagene cis-factorial transcription factor reporter; actives raise or lower the signal
Chain of CCAAT/enhancer-binding protein beta (Homo sapiens) (P17676 whole entry, looked up): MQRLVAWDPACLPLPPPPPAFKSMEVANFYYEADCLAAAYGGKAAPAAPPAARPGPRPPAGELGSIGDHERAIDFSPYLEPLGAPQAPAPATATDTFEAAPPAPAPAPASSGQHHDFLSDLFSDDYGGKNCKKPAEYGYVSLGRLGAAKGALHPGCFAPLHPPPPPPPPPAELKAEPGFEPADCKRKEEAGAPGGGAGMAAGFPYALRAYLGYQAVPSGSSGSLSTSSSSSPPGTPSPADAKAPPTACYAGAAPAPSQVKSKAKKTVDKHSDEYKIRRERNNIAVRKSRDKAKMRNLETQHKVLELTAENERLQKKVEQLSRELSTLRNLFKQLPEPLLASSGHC
Method in brief: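 HepG2, transient MRTU transfection, 24 h treatment. RT-PCR plus CE fluorescence; DMSO negative control, bidirectional fit.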

[4] = ATG_CMV_CIS: Attagene CIS-FACTORIAL HepG2 Assay for human CMV (Internal Marker) (AID 2282928); details: HepG2 CMV promoter reporter, transcription factor profiling; actives raise or lower the signal;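 further: endpoint acts as a background internal control marker rather than a target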
Method in brief: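 Reporter transcripts from transfected HepG2 cells are isolated after 24 h of chemical dosing, reverse-transcribed and amplified. Fragments labeled with 6-FAM are cut with HpaI and quantified by capillary electrophoresis; DMSO defines baseline.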

[5] = ATG_DR4_LXR_CIS: Attagene CIS-FACTORIAL HepG2 Assay for human Liver X Receptor (LXR), DR4 submotif (AID 2282929); details: HepG2 Attagene DR4 cis-reporter, mRNA transcription; actives raise or lower the signal
Method in brief: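 After transient transfection with multiplexed cis-promoter reporter units, HepG2 cells received test chemicals for 24 h. Reporter mRNA induction, detected by fluorescence after RT-PCR and capillary electrophoresis, was scored relative to DMSO.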

[6] = target: Aryl hydrocarbon receptor (Homo sapiens) (UniProt P35869); assay: ATG_Ahr_CIS: Attagene CIS-FACTORIAL HepG2 Assay for human Aryl Hydrocarbon Receptor (Ahr) (AID 2282930); details: HepG2 AhR cis-factorial reporter transcription; actives raise or lower the signal
Chain of Aryl hydrocarbon receptor (Homo sapiens) (P35869 whole entry, looked up): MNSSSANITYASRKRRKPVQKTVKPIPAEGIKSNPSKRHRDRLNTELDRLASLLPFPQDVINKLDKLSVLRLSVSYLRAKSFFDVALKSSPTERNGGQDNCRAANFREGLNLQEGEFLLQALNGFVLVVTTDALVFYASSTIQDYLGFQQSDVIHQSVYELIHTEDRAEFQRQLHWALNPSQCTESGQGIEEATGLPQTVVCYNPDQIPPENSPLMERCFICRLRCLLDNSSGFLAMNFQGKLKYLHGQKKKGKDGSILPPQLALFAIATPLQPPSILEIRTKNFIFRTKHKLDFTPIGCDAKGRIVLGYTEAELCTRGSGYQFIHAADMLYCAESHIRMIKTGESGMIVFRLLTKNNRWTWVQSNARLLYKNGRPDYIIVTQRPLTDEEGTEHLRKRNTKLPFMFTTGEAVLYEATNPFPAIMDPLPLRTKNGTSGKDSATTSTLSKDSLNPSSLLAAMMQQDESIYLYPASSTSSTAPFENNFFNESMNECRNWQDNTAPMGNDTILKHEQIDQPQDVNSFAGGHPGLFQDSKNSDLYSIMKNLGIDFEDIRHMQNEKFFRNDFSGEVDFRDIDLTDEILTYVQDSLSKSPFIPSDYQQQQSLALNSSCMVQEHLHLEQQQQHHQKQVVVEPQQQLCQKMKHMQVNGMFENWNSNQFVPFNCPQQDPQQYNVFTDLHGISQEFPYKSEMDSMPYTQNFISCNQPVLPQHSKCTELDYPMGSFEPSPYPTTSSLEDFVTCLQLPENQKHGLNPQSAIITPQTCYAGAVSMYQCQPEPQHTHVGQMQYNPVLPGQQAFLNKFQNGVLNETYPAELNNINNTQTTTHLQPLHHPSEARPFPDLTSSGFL
Method in brief: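 Endogenous factor activity is tracked through cis-promoter reporter units transfected into HepG2 cells. Transcript levels at 24 h are read by fluorescent RT-PCR and capillary electrophoresis, with activity in either direction scored relative to DMSO.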

[7] = ATG_AP_1_CIS: Attagene CIS-FACTORIAL HepG2 Assay for human Activator Protein 1 (AP-1) (AID 2282931); details: HepG2 Attagene cis-factorial AP-1 reporter mRNA; actives raise or lower the signal
Method in brief: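 After 24 h incubation with test chemical, RNA from transfected HepG2 cells was reverse-transcribed, amplified, fluorescently labelled and digested before capillary electrophoresis. Reporters were driven by cis-regulatory promoters; activity fitted bidirectionally versus DMSO.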

[8] = ATG_AP_2_CIS: Attagene CIS-FACTORIAL HepG2 Assay for human Activator Protein 2 (AP-2) (AID 2282932); details: HepG2 AP-2 cis-reporter, Attagene transcription factor profiling; actives raise or lower the signal
Method in brief: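 Read-out: fluorescent reporter mRNA via RT-PCR and capillary electrophoresis, 24 h post-dose in transiently transfected HepG2. Endogenous factors drive cis-promoter reporters; gain or loss of signal fitted bidirectionally against DMSO.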

[9] = ATG_BRE_CIS: Attagene CIS-FACTORIAL HepG2 Assay for human Bone Morphogenetic Protein (BMP) Response Element (BRE) (AID 2282933); details: HepG2 BMP response element reporter, Attagene transcription factor profiling; actives raise or lower the signal
Method in brief: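 Fluorescence-labelled reporter cDNA fragments, separated by capillary electrophoresis, gave the signal for this component of a 52-readout multiplex. HepG2 cells were transfected, exposed to chemicals for 24 h, and compared with DMSO using bidirectional fitting.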

[10] = target: Retinoic acid receptor alpha (Homo sapiens) (UniProt P10276); assay: ATG_DR5_RAR_CIS: Attagene CIS-FACTORIAL HepG2 Assay for human Retinoic Acid Receptor Alpha (RARE), DR5 submotif (AID 2282934); details: HepG2 Attagene cis-factorial RARE DR5 reporter, mRNA; actives raise or lower the signal;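 on AC50: reporter responds to endogenous RAR alpha beta and gamma in HepG2 not RARA alone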
Chain of Retinoic acid receptor alpha (Homo sapiens) (P10276 whole entry, looked up): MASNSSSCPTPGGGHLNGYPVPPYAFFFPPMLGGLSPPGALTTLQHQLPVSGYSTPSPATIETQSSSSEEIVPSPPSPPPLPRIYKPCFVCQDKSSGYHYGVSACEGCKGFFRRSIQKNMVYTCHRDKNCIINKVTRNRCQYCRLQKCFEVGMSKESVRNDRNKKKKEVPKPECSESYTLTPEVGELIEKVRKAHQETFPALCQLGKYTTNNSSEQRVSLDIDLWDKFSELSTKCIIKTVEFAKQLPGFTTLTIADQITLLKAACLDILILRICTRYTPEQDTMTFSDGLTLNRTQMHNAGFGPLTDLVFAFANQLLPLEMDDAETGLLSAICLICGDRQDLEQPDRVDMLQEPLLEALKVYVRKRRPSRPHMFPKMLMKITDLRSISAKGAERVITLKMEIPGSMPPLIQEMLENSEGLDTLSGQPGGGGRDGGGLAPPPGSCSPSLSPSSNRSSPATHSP
Method in brief: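 After 24 h of chemical exposure, transiently transfected HepG2 cells were lysed for total RNA; the DR5-regulated reporter transcript was quantified via RT-PCR and capillary electrophoresis, with activity fitted bidirectionally against DMSO.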

[11] = target: Transcription factor E2F1 (Homo sapiens) (UniProt Q01094); assay: ATG_E2F_CIS: Attagene CIS-FACTORIAL HepG2 Assay for human E2F Transcription Factor 1 (AID 2282935); details: HepG2 Attagene cis-reporter, E2F reporter RNA transcripts; actives raise or lower the signal
Chain of Transcription factor E2F1 (Homo sapiens) (Q01094 whole entry, looked up): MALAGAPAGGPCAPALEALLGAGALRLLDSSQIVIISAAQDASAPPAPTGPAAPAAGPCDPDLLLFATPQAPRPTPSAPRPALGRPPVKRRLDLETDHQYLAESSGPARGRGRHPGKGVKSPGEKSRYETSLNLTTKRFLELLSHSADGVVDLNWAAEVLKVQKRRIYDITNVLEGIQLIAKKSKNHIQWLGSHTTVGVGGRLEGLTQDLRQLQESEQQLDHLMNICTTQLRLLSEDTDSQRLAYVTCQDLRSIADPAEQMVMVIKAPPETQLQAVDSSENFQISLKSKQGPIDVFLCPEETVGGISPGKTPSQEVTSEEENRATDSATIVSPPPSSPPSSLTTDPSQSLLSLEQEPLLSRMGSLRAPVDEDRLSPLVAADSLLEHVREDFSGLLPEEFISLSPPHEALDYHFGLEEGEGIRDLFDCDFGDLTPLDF
Method in brief: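 Transient MRTU transfection of HepG2; 24 h compound exposure; RNA → oligo(dT) RT → PCR → FAM label → HpaI cut → CE fluorescence. Gain/loss of signal fit against DMSO.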

[12] = ATG_E_Box_CIS: Attagene CIS-FACTORIAL HepG2 Assay for human Enhancer Box (E-box) (AID 2282936); details: HepG2 E-box cis-reporter transcription, actives raise or lower the signal
Method in brief: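 Transiently transfected HepG2, endogenous TF-driven reporters, 24 h dosing. Readout: RT-PCR plus capillary electrophoresis of fluorescent reporter fragments. Gain or loss of signal fitted bidirectionally against DMSO baseline.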

[13] = ATG_M_61_CIS: Attagene CIS-FACTORIAL HepG2 Assay for M61 Transcription Factor (Internal Marker) (AID 2282937); details: HepG2 Attagene CIS-FACTORIAL M61 internal marker reporter; actives raise or lower the signal
Method in brief: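 Using transiently transfected HepG2 liver cells, reporter transcript levels were assessed 24 h post-dosing by RT-PCR and capillary electrophoresis. Changes in either direction were fitted relative to DMSO controls.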

[14] = ATG_EGR_CIS: Attagene CIS-FACTORIAL HepG2 Assay for human Early Growth Response 1 (EGR1) (AID 2282938); details: HepG2 Attagene CIS-FACTORIAL EGR reporter mRNA; actives raise or lower the signal
Method in brief: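 Fluorescent capillary-electrophoresis signal of reporter cDNA fragments serves as read-out. HepG2 cells bear transiently transfected cis-promoter reporter units and are exposed 24 h; gain- or loss-of-signal is fitted against DMSO.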

[15] = ATG_M_19_CIS: Attagene CIS-FACTORIAL HepG2 Assay for M19 Transcription Factor (Internal Marker) (AID 2282939); details: HepG2 Attagene CIS-FACTORIAL M19 internal marker reporter; actives raise or lower the signal
Method in brief: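 HepG2, MRTU transient transfection, 24 h dosing. Total RNA → RT-PCR → 6-FAM primer extension → HpaI digest → CE fluorescence. Bidirectional curve fit, DMSO negative control.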

[16] = ATG_ERE_CIS: Attagene CIS-FACTORIAL HepG2 Assay for Estrogen Response Element (ERE) (AID 2282940); details: HepG2 ERE cis-reporter, Attagene RNA transcript; actives raise or lower the signal
Method in brief: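 After a 24 h chemical treatment, RNA from reporter-transfected HepG2 cells is reverse-transcribed, PCR-amplified and fluorescently labelled. Fragments separated by capillary electrophoresis give reporter signal; DMSO serves as negative control.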

[17] = ATG_Ets_CIS: Attagene CIS-FACTORIAL HepG2 Assay for human Erythroblast Transformation Specific (ETS) (AID 2282941); details: HepG2 ETS cis-reporter transcription, actives raise or lower the signal
Method in brief: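 Bidirectional fit versus DMSO of reporter mRNA signal, detected by RT-PCR and capillary electrophoresis in HepG2 cells transiently transfected with cis-element reporters and dosed 24 h.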

[18] = target: Hepatocyte nuclear factor 3-beta (Homo sapiens) (UniProt Q9Y261); assay: ATG_FoxA2_CIS: Attagene CIS-FACTORIAL HepG2 Assay for human Forkhead box A2 (FOXA2) (AID 2282942); details: HepG2 cis-reporter transcription factor activity, 24 h; actives raise or lower the signal
Chain of Hepatocyte nuclear factor 3-beta (Homo sapiens) (Q9Y261 whole entry, looked up, the tested form may be a part): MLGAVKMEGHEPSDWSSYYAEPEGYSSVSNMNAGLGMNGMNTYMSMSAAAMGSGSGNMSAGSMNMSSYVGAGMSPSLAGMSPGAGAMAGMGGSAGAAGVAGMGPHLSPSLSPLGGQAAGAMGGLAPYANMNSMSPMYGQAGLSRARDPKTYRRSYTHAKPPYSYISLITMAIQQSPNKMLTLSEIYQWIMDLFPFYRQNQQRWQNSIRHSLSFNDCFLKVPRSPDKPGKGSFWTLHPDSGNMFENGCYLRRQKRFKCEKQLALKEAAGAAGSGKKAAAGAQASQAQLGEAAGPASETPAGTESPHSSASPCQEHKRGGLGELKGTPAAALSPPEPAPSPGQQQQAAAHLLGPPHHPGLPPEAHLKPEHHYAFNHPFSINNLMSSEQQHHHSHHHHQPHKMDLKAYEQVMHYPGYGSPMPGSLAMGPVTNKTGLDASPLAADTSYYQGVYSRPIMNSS
Method in brief: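 Fluorescence signal of reporter cDNA fragments, separated by capillary electrophoresis, reflects endogenous transcription factor activity in transfected HepG2 after 24 h. Both increases and decreases fitted against DMSO.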

[19] = ATG_FoxO_CIS: Attagene CIS-FACTORIAL HepG2 Assay for human Forkhead box O (FoxO) (AID 2282943); details: HepG2 Attagene cis-reporter, FoxO element, mRNA; actives raise or lower the signal
Method in brief: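 Transfected HepG2 reporter cells exposed to test chemical for 24 h; reporter RNA measured by reverse transcription, PCR and fluorescent capillary electrophoresis; curves fitted for increases and decreases against DMSO.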

[20] = ATG_GATA_CIS: Attagene CIS-FACTORIAL HepG2 Assay for human GATA Binding Protein (AID 2282944); details: HepG2 GATA cis-element reporter, Attagene multiplex mRNA; actives raise or lower the signal
Method in brief: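 Cells: HepG2, transiently transfected with cis-regulated reporter transcription units. Exposure: 24 h. Detection: RT-PCR plus capillary electrophoresis of FAM-labeled fragments. Analysis: bidirectional, DMSO as baseline.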

Measured: AC50

C1CCSC1
inactive: all assays above

CC1(C)[C@@H]2CC[C@@]1(C)C(=O)C2
inactive: all assays above

CC=C(C)C(C)=O
active: [10] 43 µM
not listed: [16]
inactive: all other assays above

Nc1ccc(O)c([N+](=O)[O-])c1
active: [6] 13.9 µM
not listed: [16]
inactive: all other assays above

O=C(O)/C=C/c1ccccc1
active: [1] 2.06 µM | [16] 42.5 µM
inactive: all other assays above

N#Cc1ccc(C(c2ccc(C#N)cc2)n2cncn2)cc1
inactive: all assays above

CCCCCCCC(=O)OCC(COC(=O)CCCCCCC)OC(=O)CCCCCCC
inactive: all assays above
